Source: PubChem (National Center for Advancing Translational Sciences (NCATS))
Compounds with a hit are over-represented: about 13% of the library has one in this group of screens.
HCV inhibitor = qHTS Assay for Inhibitors of Hepatitis C Virus (HCV); Huh7.5.1 HCVcc-Cre infection, luciferase reporter, 44 h; Potency, µM (doses to about 41.8 µM), most hits filed as inhibitors; 3.4% of 340,000 active; AID 651820, 2012
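Luciferase read-out (15 sec integration) after a 15 min room-temperature substrate step quantifies HCVcc-Cre infection. Cells, 1,000 per well, had compound added 4 h post-plating, then virus at ~0.5 moi, and were cultured 44 h.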
Pf growth 48h = Primary qHTS for delayed death inhibitors of the malarial parasite plastid, 48 hour incubation | Potency, µM (top dose mostly 28.7 µM), actives largely listed as inhibitors | P. falciparum luciferase growth in erythrocytes, 48 h | 5.9% of 310,000 active
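Firefly luciferase activity from engineered P. falciparum reports growth; inhibitors lower the luminescent signal. Cultures contained 2% hematocrit erythrocytes at 0.1% final parasitemia.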
Pf growth 96h = Primary qHTS for delayed death inhibitors of the malarial parasite plastid, 96 hour incubation | P. falciparum luciferase reporter growth, 96 h | 6.9% of 320,000 active | Potency, µM (highest dose often 28.7 µM), hits mostly inhibitors
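Parasite growth measured via integrated firefly luciferase reporter in P. falciparum. Infected erythrocytes at 2% hematocrit, 0.05% parasitemia final were treated 96 hours at 37 C under 5% CO2, and luminescence was read.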
HCMV antiviral = qHTS Assay for inhibitors of the human cytomegalovirus (HCMV); activity change, negative = inhibition, % at 57.5 µM; 4.5% of 410,000 active; HFF cells, HCMV-luciferase reporter, 72 h; stronger effect = lower value; in the data active = activity change below about -60%; inconclusive = no clear call, values can overlap the other calls; inactive = above about -39%
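After 16 h attachment at 37C, HFF cells received test compound and HCMV-luciferase (1 PFU/cell); reporter luminescence read 72 h later, data normalized against buffer-only and known inhibitor Salinomycin.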
Of the large screens only hits and unclear results are named; the others gave an inactive call. Unless noted, calls come from the whole dose curve; as a rule, active = well fitted inhibition curve with a large enough effect; inconclusive = small, poorly fitted or top-dose-only effect, or another doubt; inactive = no such curve, though single readings can be large or run the other way.

COc1cccc(NC(=O)CCC(=O)N2Cc3ccccc3Oc3ncccc32)c1	none (no result: HCV inhibitor, Pf growth 48h, Pf growth 96h)
COc1cccc(NC(=O)CSc2nccn2-c2cccc(OC)c2)c1	Pf growth 96h 12µM
O=C(COC(=O)c1ccc(S(=O)(=O)NCc2ccco2)cc1)Nc1ccccc1	none
COc1ccc(-c2cc(=NCCC(=O)O)c3cc(C)ccc3o2)cc1	Pf growth 96h inconclusive
COc1ccc(S(=O)(=O)NCCc2sc(C)nc2C)cc1F	none (no result: HCV inhibitor, Pf growth 48h, Pf growth 96h)
COc1cc(Cl)c(S(=O)(=O)N2CCN(c3c(C)cccc3C)CC2)cc1Cl	none (no result: HCV inhibitor, Pf growth 48h, Pf growth 96h)
Cc1ccc(CNC(=O)C2CCN(S(=O)(=O)Cc3ccccc3)CC2)cc1	none (no result: HCV inhibitor, Pf growth 48h, Pf growth 96h)
COc1ccc(C(=O)c2sc(Nc3cccc(OC)c3)c(C(=O)Nc3cccc(C)c3C)c2N)cc1	Pf growth 96h 12µM, HCMV antiviral -70 (no result: Pf growth 48h)
O=C(Nc1nccs1)c1cccc(S(=O)(=O)N2CCCCC2)c1	HCV inhibitor inconclusive, Pf growth 96h 15µM
CCn1nc(C)c(/C=N/NC(=O)c2ccc3c(c2)c(C)c(C)n3Cc2ccccc2)c1C	HCV inhibitor 10µM, Pf growth 96h 12µM (no result: Pf growth 48h)
CC1=C(C(=O)Nc2c(C)cc(C)cc2C)C2(CCN(C(C)C)CC2)OC1=O	none (no result: HCV inhibitor, Pf growth 48h, Pf growth 96h)
O=C(NCCc1ccncc1)[C@@H]1[C@@H](CO)[C@@H]2Cn3c(ccc(-c4ccccc4)c3=O)[C@@H]2N1C(=O)C1CC1	none (no result: HCV inhibitor, Pf growth 48h, Pf growth 96h)
Cc1cccc(C)c1-n1ncc(C(=O)N2CCN(c3ccccn3)CC2)c1C1CCN(C(=O)OC(C)(C)C)CC1	none (no result: HCV inhibitor, Pf growth 48h, Pf growth 96h)
Cc1ccc(-c2cc([C@H]3[C@H]4C=CC[C@@H](C)[C@@H]4C(=O)N3Cc3ccccc3)ccc2F)cc1	Pf growth 48h 10µM, Pf growth 96h inconclusive
CCN1CCN(C(=O)C2=CC(c3ccc(OC)cc3)=NS(=O)(=O)N2C)CC1	Pf growth 96h inconclusive, HCMV antiviral -64
CC(=O)NC(=S)Nc1ccc(NC(=S)NC(=O)/C=C/c2ccco2)cc1	HCMV antiviral -79.3
O=C(O)c1ccc(-c2ccc(/C=C3\NC(=O)N(Cc4ccc(Cl)cc4)C3=O)o2)cc1Cl	Pf growth 48h 14.7µM
Cc1cc(Nc2sc(C(=O)c3ccc(F)cc3)c(N)c2C(=O)Nc2ccc(F)cc2)ccc1Cl	HCMV antiviral -108 (no result: HCV inhibitor, Pf growth 48h, Pf growth 96h)
CC(C(=O)NCc1ccccc1F)n1ccc2cc(S(=O)(=O)N3CCCC3)ccc21 (configuration not stated)	none (no result: HCV inhibitor, Pf growth 48h, Pf growth 96h)
Cc1cccc(C)c1N(CC(=O)Nc1cc(Cl)ccc1Oc1ccccc1)S(C)(=O)=O	HCV inhibitor inconclusive, Pf growth 48h 10.4µM, Pf growth 96h inconclusive
Cn1cc(CN2CCC(CO)CC2)c(-c2ccc(Oc3ccccc3)cc2)n1	HCMV antiviral inconclusive
O=C(Nc1cccc(S(=O)(=O)N2CCCC2)c1)c1cc(S(=O)(=O)N2CCOCC2)ccc1F	Pf growth 48h 9.3µM, Pf growth 96h inconclusive
CCOCCc1nn2c(=O)cc(COC(=O)Cc3ccccc3)nc2s1	none (no result: HCV inhibitor, Pf growth 48h, Pf growth 96h)
O=C(NNc1nc(-c2ccc(Br)cc2)cs1)c1ccco1	HCV inhibitor inconclusive, Pf growth 48h 1.7µM
Cc1[nH]nc2c1C(c1ccco1)C(C#N)=C(N)O2 (configuration not stated)	none
O=C(NNC(=O)c1ccccc1O)c1ccc(Cl)c(S(=O)(=O)N2CCc3ccccc32)c1	HCV inhibitor inconclusive, Pf growth 48h inconclusive, HCMV antiviral -72
CC1=C(C(=O)Nc2ccccc2C)C(c2sccc2C)n2ncnc2N1 (configuration not stated)	none (no result: HCV inhibitor, Pf growth 48h, Pf growth 96h)
O=C(CSc1nccn1C1CCCC1)Nc1ccccc1	none (no result: HCV inhibitor, Pf growth 48h, Pf growth 96h)
CCc1nn2c(=O)cc(COC(=O)Cc3ccccc3)nc2s1	none (no result: HCV inhibitor, Pf growth 48h, Pf growth 96h)
CCNC(=O)CC1C(=O)N(c2ccccc2)C(=O)N1CCc1ccc(OC)cc1 (configuration not stated)	Pf growth 96h 12µM
CCOCC(=O)Nc1ccc(S(=O)(=O)N2CCC(c3nc4ccccc4[nH]3)CC2)cc1	Pf growth 48h 10µM, Pf growth 96h inconclusive
COc1ccc(Cl)cc1S(=O)(=O)N1CCN(Cc2cccc(F)c2)CC1	none (no result: HCV inhibitor, Pf growth 48h, Pf growth 96h)
CCOc1ccc(OCC)c(NC(=O)CN2CCN(c3cccc(C)c3)C(C)C2)c1 (configuration not stated)	HCV inhibitor 8.9µM, Pf growth 48h 13µM, Pf growth 96h inconclusive
O=C(CCN1CCCCC1)c1ccccc1	none (no result: Pf growth 48h)
CCOc1cc(C)c(-c2onc(C(F)(F)F)c2-c2csc(C)n2)c(O)c1	HCV inhibitor inconclusive, Pf growth 48h 1.7µM, Pf growth 96h 1.9µM, HCMV antiviral inconclusive
CCOC(=O)C1CCC(CN(Cc2ccc(OC)cc2)S(=O)(=O)c2ccc(F)c(C(=O)Nc3ccc(C)c(C)c3)c2)CC1 (configuration not stated)	none (no result: HCV inhibitor, Pf growth 48h, Pf growth 96h)
CN(Cc1ccc(O)cc1)C1CCCCC1	none
COc1ccc(C(=O)C(Nc2ccccc2)C(=O)Nc2ccc3ccccc3c2)cc1 (configuration not stated)	none (no result: HCV inhibitor, Pf growth 48h, Pf growth 96h)
O=C(OCn1nnc2ccccc2c1=O)c1cccnc1	Pf growth 48h inconclusive
COc1ccc(CC(=O)NC(c2ccccc2)c2ccc(C)cc2)c(OC)c1 (configuration not stated)	Pf growth 48h 10.4µM, Pf growth 96h inconclusive
O=C(CCOc1ccccc1)Nc1ccccc1	Pf growth 96h 11.7µM
CC1CCN(S(=O)(=O)c2ccc(NC(=O)c3ccncc3)cc2)CC1	HCV inhibitor 11µM, HCMV antiviral -64
CCN(CC)S(=O)(=O)c1ccc(NC(=O)c2ccc(NS(C)(=O)=O)cc2)cc1	HCV inhibitor inconclusive (no result: Pf growth 96h)
Cc1ccc2c(c1)sc[n+]2Cc1ccccc1	HCV inhibitor 10µM
CCn1c2ccccc2c2cc(NC(=O)COc3ccccc3OC)ccc21	HCV inhibitor inconclusive
COC(=O)c1nn(-c2ccc3c(c2)OCO3)cc1O	none
COc1cccc(-c2nc(NCCN3CCOCC3)c3ccccc3n2)c1O	HCV inhibitor 10µM, Pf growth 48h inconclusive
